{"source": "PubChem BioAssay AID602252", "about": "(Broad Institute, 2012)", "note": "Out of some 300,000 compounds screened, about 2,700 (0.9%) were called active. The list comes from a sample in which actives are over-represented; it also holds similar structures and randomly drawn compounds. Unmarked numbers belong to inactive results.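 Rule for the calls: active = mean inhibition of at least 30% with at least half of replicates also reaching 30%; inconclusive = no clear call, values can overlap the other calls; inactive = the rest.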", "data": [{"molecular_target": "Golgi-associated PDZ and coiled-coil motif-containing protein (Homo sapiens) (UniProt Q9HD26)", "assay": "untagged CAL PDZ binding inhibitors, primary screen, biochemical, fluorescence polarization, HTS (AID 602252);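 note: 0% = DMSO neutral control and 100% = excess unlabeled competitor peptide PRC23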", "details": "purified CAL PDZ, TMR-peptide fluorescence polarization, 1 h; at 24.9 µM; stronger effect = higher value", "values": [{"smiles": "COc1ccc(C(=O)NCC(=O)N/N=C/c2ccc([N+](=O)[O-])s2)cc1OC", "inhibition": "1.89%"}, {"smiles": "O=C1NC(c2ccc(-c3ccccc3[N+](=O)[O-])o2)C(C(=O)c2ccc(Cl)cc2)C(O)(C(F)(F)F)N1", "note": "(stereo not given)", "inhibition": "-0.998%"}, {"smiles": "COc1cc(/C=C/C(=O)OCC(=O)c2ccccc2)cc(OC)c1OC", "inhibition": "-8.15%"}, {"smiles": "OC(CNCc1ccc2c(c1)OCO2)COc1ccccc1", "note": "(stereo not given)", "inhibition": "-0.826%"}, {"smiles": "CC(OC(=O)CCCOc1ccccc1)C(=O)Nc1ccc(Cl)cn1", "note": "(stereo not given)", "inhibition": "-3.1%"}, {"smiles": "CN(C)S(=O)(=O)c1cccc(NC(=O)COc2ccc3ccccc3c2)c1", "inhibition": "-3.42%"}, {"smiles": "CC(C)/C=N/NC(=O)c1cc(Br)ccc1O", "inhibition": "-1.22%"}, {"smiles": "O=C(CSc1nnc(CNC(=O)c2ccc(F)cc2)o1)Nc1ccc2c(c1)OCO2", "inhibition": "74.1% (active)"}, {"smiles": "CCCCn1c(=S)[nH]c2ccccc2c1=O", "inhibition": "-2.2%"}, {"smiles": "Cc1cccc(NC(=S)N2CCC(C(=O)c3ccc(F)cc3)CC2)c1", "inhibition": "-2.74%"}, {"smiles": "Cc1ccc2[nH]cc(CCNC(=O)c3ccc([N+](=O)[O-])cc3)c2c1", "inhibition": "-3.1%"}, {"smiles": "CC(=O)OC1CCC2(C)C(=CCC3C4CC(=O)N(O)C(=O)C4(C)CCC32)C1", "note": "(stereo not given)", "inhibition": "-3.51%"}, {"smiles": "CCC(=O)N1CCc2cc(Br)c(S(=O)(=O)NCCN3CCCCC3CC)cc21", "note": "(stereo not given)", "inhibition": "-29.4%"}, {"smiles": "CCO[C@H]1OC(C(=O)N2CCOCC2)=C[C@@H](c2ccc3c(c2)OCO3)[C@@H]1CCCO", "inhibition": "31.2% (active)"}, {"smiles": "CSc1ccccc1NC(=O)c1cc(Cl)sc1Cl", "inhibition": "35% (active)"}, {"smiles": "COc1ccc(/C=C2/CCCc3ccccc3C2=O)cc1", "inhibition": "1.76%"}, {"smiles": "O=C(NC(=S)Nc1ccc(NC(=O)c2cccs2)cc1)c1ccc([N+](=O)[O-])cc1", "inhibition": "-2.58%"}, {"smiles": "COC(=O)Cc1c(-c2[nH]c3ccccc3c2CC(=O)OC)[nH]c2ccccc12", "inhibition": "-2.69%"}, {"smiles": "Cn1c(SCC(=O)Nc2ccc(Br)cc2F)nnc1-c1ccco1", "inhibition": "-0.672%"}, {"smiles": "O=[N+]([O-])c1ccc(NS(=O)(=O)c2ccccc2)c(Cl)c1", "inhibition": "-10.2%"}, {"smiles": "CCC1([N+](=O)[O-])COC(c2ccc(C(C)C)cc2)OC1", "note": "(stereo not given)", "inhibition": "2.08%"}, {"smiles": "COc1cc(OC)c(C(=O)NNC(=O)c2ccc(NS(=O)(=O)c3cccs3)cc2)cc1OC", "inhibition": "-2.8%"}, {"smiles": "COc1ccc(CC(=O)NC(C)c2ccc(Cl)c(Cl)c2)cc1S(=O)(=O)N1CCOCC1", "note": "(stereo not given)", "inhibition": "-1.91%"}, {"smiles": "COc1ccc(CCC(=O)Nc2ccc(Cl)c(S(=O)(=O)N3CCOCC3)c2)cc1OC", "inhibition": "-22.4%"}, {"smiles": "Cc1nc2ccc(NC(=O)c3cccc(S(=O)(=O)N4CCOCC4)c3)cc2s1", "inhibition": "-4.38%"}, {"smiles": "COc1ccc(/C=C/C(=O)OCC(=O)N2CCN(S(=O)(=O)c3ccc(C)cc3C)CC2)cc1OC", "inhibition": "6.76%"}, {"smiles": "CCN(CC)S(=O)(=O)c1ccc(N2CCOCC2)c(NC(=O)C(C)Oc2ccc(F)cc2)c1", "note": "(stereo not given)", "inhibition": "-9.92%"}, {"smiles": "CSCCC(NS(=O)(=O)c1ccc(C)cc1)C(=O)N1CCCC1", "note": "(stereo not given)", "inhibition": "68.8% (active)"}, {"smiles": "Cn1cccc1C(=O)N1CCc2ccccc2C1", "inhibition": "91.2% (active)"}, {"smiles": "CC(C)NC(=S)N1CCN(C(c2ccccc2)c2ccccc2)CC1", "inhibition": "-1.91%"}, {"smiles": "COc1ccc(C)cc1NC(=O)CN1c2cccc3cccc(c23)S1(=O)=O", "inhibition": "-0.836%"}, {"smiles": "Cc1cccc(OC(=O)c2sc3ncn(C)c(=O)c3c2C)c1", "inhibition": "-1.6%"}, {"smiles": "O=C(N[C@H]1C/C=C\\C(c2cccc(F)c2)N(Cc2ccccc2)C(=O)C1)OCC1c2ccccc2-c2ccccc21", "note": "(stereo not given in full)", "inhibition": "-1.43%"}, {"smiles": "O=C(Cn1cnc2c(cnn2-c2ccccc2)c1=O)NCc1ccccc1", "inhibition": "2.18%"}, {"smiles": "NC(=S)N/N=C/c1ccc([N+](=O)[O-])cc1", "inhibition": "1.65%"}, {"smiles": "Fc1ccc(-c2ccc(CNCc3ccccn3)o2)cc1Cl", "inhibition": "52.7% (active)"}, {"smiles": "COc1ccccc1-n1nnnc1SCC(=O)NC(=O)Cc1ccccc1", "inhibition": "0.182%"}, {"smiles": "CCN(CC)CCCNC(=O)c1ccc2c(=O)n(Cc3ccc4c(c3)OCO4)c(=S)[nH]c2c1", "inhibition": "-3.92%"}, {"smiles": "CN(c1ccccc1)S(=O)(=O)c1ccc(NC(=O)COc2ccccc2)cc1", "inhibition": "-1.05%"}, {"smiles": "Clc1ccc(C[n+]2cc(-c3ccc(Cl)cc3)n3c2CCC3)cc1", "inhibition": "36.9% (active)"}, {"smiles": "Cc1ccc(CNC(=O)C(=O)c2cn(CC(=O)N3CCOCC3)c3ccccc23)cc1", "inhibition": "-3.01%"}, {"smiles": "CCCCCc1ccc(-c2cn(Cc3ccc4ccccc4c3)nn2)cc1", "inhibition": "-1.31%"}, {"smiles": "CC1=NN(c2ccc(Cl)c(C(=O)O)c2)C(=O)/C1=C/c1ccc(-c2ccccc2[N+](=O)[O-])o1", "inhibition": "64% (active)"}, {"smiles": "O=C(Cn1c(-c2cscn2)nc2ccccc21)Nc1ccc(Cl)cc1", "inhibition": "-17.7%"}, {"smiles": "COc1ccc(CCNc2nc(-c3cccc(NC(C)=O)c3)cs2)cc1OC", "inhibition": "57.3% (active)"}, {"smiles": "CCO[C@H]1OC(C(=O)N2CCCCCCC2)=C[C@@H](c2ccc(C(F)(F)F)cc2)[C@@H]1CCCO", "inhibition": "-1.81%"}, {"smiles": "CCN1CCC(O)(/C=C/c2ccc(C)cc2)C(C(=O)/C=C/c2ccc(C)cc2)C1", "note": "(stereo not given)", "inhibition": "8.48%"}, {"smiles": "O=C(Nc1ccc(Cl)cc1)N1CCc2[nH]c3ccccc3c2C1", "inhibition": "-12.5%"}, {"smiles": "Cc1nn(C)c(Oc2ccccc2)c1[N+](=O)[O-]", "inhibition": "-1.91%"}, {"smiles": "O=C1c2oc3ccccc3c(=O)c2C(c2cccc(O)c2)N1c1ccccn1", "note": "(stereo not given)", "inhibition": "-1.77%"}, {"smiles": "COc1cccc(NC(=O)c2ccccc2N(Cc2ccccc2)S(C)(=O)=O)c1", "inhibition": "44.6% (active)"}, {"smiles": "O=[N+]([O-])c1cccc(C=NN=Cc2ccccc2O)c1", "inhibition": "6.22%"}, {"smiles": "N#CC1=C(N)Oc2cc(N)ccc2C1c1ccccc1", "note": "(stereo not given)", "inhibition": "2.39%"}, {"smiles": "COc1cc(/C=C2/C(=O)ON=C2C)ccc1OCc1ccccc1F", "inhibition": "-3.18%"}, {"smiles": "CCOC(=O)c1sc2nc(C)[nH]c(=O)c2c1C", "inhibition": "-5.61%"}, {"smiles": "CSc1ccccc1NC(=O)c1ccc2c(c1)CCN2S(C)(=O)=O", "inhibition": "-1.36%"}, {"smiles": "C[C@H](NC(=O)c1ccccc1)C(=O)OCC(=O)c1c[nH]c2ccccc12", "inhibition": "-2.85%"}, {"smiles": "CC(C(=O)N1CCOCC1)N1c2cccc3cccc(c23)S1(=O)=O", "note": "(stereo not given)", "inhibition": "0.599%"}, {"smiles": "CCN(CC)S(=O)(=O)c1ccc(Cl)c(C(=O)NCCN2CCOCC2)c1", "inhibition": "34.1% (active)"}, {"smiles": "CC(=O)Nc1ccc(NC(=S)NC(=O)c2ccc([N+](=O)[O-])c(C)c2)cc1", "inhibition": "-0.773%"}, {"smiles": "CC1CN(C(=O)c2ccc([N+](=O)[O-])s2)CC(C)O1", "note": "(stereo not given)", "inhibition": "0.023%"}, {"smiles": "O=C(C[C@H]1C/C=C\\C[C@@H](NC(=O)OCC2c3ccccc3-c3ccccc32)C(=O)O[C@@H](c2ccccc2)CNC1=O)N[C@H](CO)Cc1ccccc1", "inhibition": "3.89%"}, {"smiles": "Cc1ccc(NC(=S)N2CCCC(c3ccccc3)=N2)cc1", "inhibition": "38.9% (active)"}, {"smiles": "S=C(c1ccccc1)N1CCCC1", "inhibition": "-2.69%"}, {"smiles": "C=CCN1C=C(C(=O)c2ccccc2)C(=O)CC1", "inhibition": "6.82%"}, {"smiles": "Cc1c(NC(=O)CCCOc2ccccc2)cccc1[N+](=O)[O-]", "inhibition": "47.4% (active)"}, {"smiles": "CC1(C)N=C(N)NC(Nc2ccc(Cl)cc2)=N1", "inhibition": "46.4% (active)"}, {"smiles": "CC(C)CNS(=O)(=O)c1ccc(CCC(=O)NCc2ccc(Cl)cc2)cc1", "inhibition": "0.426%"}, {"smiles": "CN(c1ccc(OCC(=O)NC2=NCCS2)cc1)S(=O)(=O)c1ccc(F)cc1", "inhibition": "81.4% (active)"}, {"smiles": "COCCN(C(=O)C(C)N1C(=O)c2ccccc2C1=O)c1c(N)n(CC(C)C)c(=O)[nH]c1=O", "note": "(stereo not given)", "inhibition": "-19.9%"}, {"smiles": "CS(=O)(=O)N(CC(=O)Nc1ccc(F)cc1)C1CCCCC1", "inhibition": "-14.6%"}, {"smiles": "Cc1ccccc1OC/C(O)=C(\\C#N)c1nc2ccccc2[nH]1", "inhibition": "4.87%"}, {"smiles": "CC1CCCCC12NC(=O)N(CC(=O)OCc1c(F)cccc1Cl)C2=O", "note": "(stereo not given)", "inhibition": "-9.25%"}, {"smiles": "Cc1ccccc1-n1nnc2c(=O)oc3ccccc3c21", "inhibition": "0.078%"}, {"smiles": "CCOC(=O)Cc1csc(NC(=O)COc2ccc3c(C)cc(=O)oc3c2)n1", "inhibition": "-3.4%"}, {"smiles": "CCO[C@@H]1OC(C(=O)N2CCOCC2)=C[C@H](C)[C@H]1CCCO", "inhibition": "-0.99%"}, {"smiles": "COc1ccc2c(c1)C(=O)CC(c1ccccc1)O2", "note": "(stereo not given)", "inhibition": "16.3%"}, {"smiles": "CC(C)OC(=O)c1c(NC(=O)c2ccco2)sc2c1CCCC2", "inhibition": "-1.93%"}, {"smiles": "Cc1c(NC(=O)CN(C)CC(=O)Nc2ccc(F)c(F)c2F)c(=O)n(-c2ccccc2)n1C", "inhibition": "-3.99%"}, {"smiles": "Cc1ccc(S(=O)(=O)CCC(=O)OCC(=O)N(C)Cc2ccccc2)cc1", "inhibition": "-0.906%"}, {"smiles": "CN(C(=O)C1CCOC1)c1nnc(-c2cccnc2)s1", "note": "(stereo not given)", "inhibition": "5.89%"}, {"smiles": "C[C@H](O)[C@@H]1C(=O)N2CCc3ccc(N4CCOCC4)cc3[C@@H]2C[C@@H]1N(C)C(=O)C(C)(C)C", "inhibition": "-2.27%"}, {"smiles": "FC(F)(F)Oc1ccc(NC(=S)NCc2ccccc2)cc1", "inhibition": "2.02%"}, {"smiles": "C/C=C/c1ccc(OCC(=O)NNC(=O)CN(C)S(=O)(=O)c2ccc(C)cc2)c(OC)c1", "inhibition": "-0.216%"}, {"smiles": "O=C(Nc1cc(S(=O)(=O)Nc2ccc(Cl)cc2)ccc1O)c1ccc(F)cc1F", "inhibition": "-2.45%"}, {"smiles": "CCCCNC(=O)c1ccc(-n2c(=S)[nH]c3ccccc3c2=O)cc1", "inhibition": "41.5% (active)"}, {"smiles": "Nc1ncnc2c1ncn2[C@@H]1O[C@H](CNS(=O)(=O)c2ccc(-c3ccno3)s2)[C@@H](O)[C@H]1O", "inhibition": "-0.947%"}, {"smiles": "COc1ccccc1N1CCN(S(=O)(=O)c2ccc(Cl)cc2)CC1", "inhibition": "-4.05%"}, {"smiles": "O=C(Nc1nnc(CCc2ccccc2)s1)C1CCCO1", "note": "(stereo not given)", "inhibition": "32% (active)"}, {"smiles": "CCCN(CCC)S(=O)(=O)c1cc2c(cc1Br)CCN2C(=O)CC", "inhibition": "0.953%"}]}]}
